# Laboratory results: publication PMC7862700, “An all-to-all approach to the identification of sequence-specific readers for epigenetic DNA modifications on cytosine”
# Assays:
# Test in all cases: DAPPL (digital affinity profiling via proximity ligation, sequencing); 10 mM Tris-HCl pH 7.5, 50 mM NaCl, 1 mM DTT, 4% glycerol, room temperature, 30 min; GST-TFs on glutathione beads, 16-mer random dsDNA library, 0.1% formaldehyde crosslink after washing; high values mean tight binding
# Conditions in all cases: protein: recombinant; tags: N-terminal GST; dsDNA, one strand shown
# [1] = target: T1, FLI1 (Homo sapiens, UniProt Q01543 1-452)
# T1 sequence: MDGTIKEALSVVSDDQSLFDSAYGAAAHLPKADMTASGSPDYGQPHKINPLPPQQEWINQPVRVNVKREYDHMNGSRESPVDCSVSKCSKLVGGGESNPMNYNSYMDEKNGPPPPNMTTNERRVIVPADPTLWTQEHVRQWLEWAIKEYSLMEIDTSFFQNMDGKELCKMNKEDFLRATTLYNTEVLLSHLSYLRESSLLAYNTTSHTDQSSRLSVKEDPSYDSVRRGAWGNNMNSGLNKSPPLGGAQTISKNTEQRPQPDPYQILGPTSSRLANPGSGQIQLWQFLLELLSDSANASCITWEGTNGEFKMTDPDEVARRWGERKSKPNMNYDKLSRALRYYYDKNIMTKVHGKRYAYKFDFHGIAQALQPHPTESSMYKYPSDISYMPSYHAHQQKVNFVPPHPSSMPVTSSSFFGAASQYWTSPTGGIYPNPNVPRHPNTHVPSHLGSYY
# Summary of the method: (§1)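 Yeast served to express human transcription factors as GST fusions, which were then captured on glutathione beads and labelled with DNA barcodes. Pooled with a tag-only sample, they were incubated with 200 nmole of a 16-mer random double-stranded DNA library for 30 min at room temperature in Tris/NaCl/DTT/glycerol buffer, washed, crosslinked with 0.1% formaldehyde, ligated by proximity, amplified by PCR and sequenced. Dividing each hexamer's read frequency for a factor by its frequency for the tag-only sample gives the binding signal.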
# [2] = target: T2, GABPA (Homo sapiens, UniProt Q06546 1-454)
# T2 sequence: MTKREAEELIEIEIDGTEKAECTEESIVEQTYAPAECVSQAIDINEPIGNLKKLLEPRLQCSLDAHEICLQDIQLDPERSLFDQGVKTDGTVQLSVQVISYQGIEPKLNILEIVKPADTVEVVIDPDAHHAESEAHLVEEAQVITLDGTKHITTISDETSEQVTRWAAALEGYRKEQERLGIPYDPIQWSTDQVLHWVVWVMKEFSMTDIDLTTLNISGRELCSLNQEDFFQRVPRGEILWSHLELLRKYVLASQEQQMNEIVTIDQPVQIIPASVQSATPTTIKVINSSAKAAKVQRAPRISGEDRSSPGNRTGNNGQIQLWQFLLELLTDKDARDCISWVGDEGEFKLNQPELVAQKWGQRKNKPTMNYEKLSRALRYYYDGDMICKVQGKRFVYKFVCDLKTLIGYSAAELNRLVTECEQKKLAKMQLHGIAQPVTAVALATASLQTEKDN
# Summary of the method: as §1
# [3] = target: T3, ERG (Homo sapiens, UniProt P11308 1-479)
# T3 sequence: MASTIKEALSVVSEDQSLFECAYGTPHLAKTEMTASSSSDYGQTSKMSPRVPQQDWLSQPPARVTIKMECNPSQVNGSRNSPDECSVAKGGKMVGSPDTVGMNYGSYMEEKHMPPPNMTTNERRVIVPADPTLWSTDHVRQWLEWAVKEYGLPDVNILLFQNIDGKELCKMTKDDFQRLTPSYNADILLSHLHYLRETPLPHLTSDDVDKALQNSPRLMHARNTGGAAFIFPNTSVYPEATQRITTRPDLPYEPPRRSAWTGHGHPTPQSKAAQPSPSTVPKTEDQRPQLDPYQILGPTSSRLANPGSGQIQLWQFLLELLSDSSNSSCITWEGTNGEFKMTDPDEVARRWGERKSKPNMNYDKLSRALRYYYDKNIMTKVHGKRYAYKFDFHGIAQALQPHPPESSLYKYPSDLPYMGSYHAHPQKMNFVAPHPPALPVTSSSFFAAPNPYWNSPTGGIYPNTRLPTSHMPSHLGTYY
# Summary of the method: as §1
# [4] = target: ELF1 (Homo sapiens, UniProt P32519 1-619)
# Sequence of ELF1 (P32519 whole entry): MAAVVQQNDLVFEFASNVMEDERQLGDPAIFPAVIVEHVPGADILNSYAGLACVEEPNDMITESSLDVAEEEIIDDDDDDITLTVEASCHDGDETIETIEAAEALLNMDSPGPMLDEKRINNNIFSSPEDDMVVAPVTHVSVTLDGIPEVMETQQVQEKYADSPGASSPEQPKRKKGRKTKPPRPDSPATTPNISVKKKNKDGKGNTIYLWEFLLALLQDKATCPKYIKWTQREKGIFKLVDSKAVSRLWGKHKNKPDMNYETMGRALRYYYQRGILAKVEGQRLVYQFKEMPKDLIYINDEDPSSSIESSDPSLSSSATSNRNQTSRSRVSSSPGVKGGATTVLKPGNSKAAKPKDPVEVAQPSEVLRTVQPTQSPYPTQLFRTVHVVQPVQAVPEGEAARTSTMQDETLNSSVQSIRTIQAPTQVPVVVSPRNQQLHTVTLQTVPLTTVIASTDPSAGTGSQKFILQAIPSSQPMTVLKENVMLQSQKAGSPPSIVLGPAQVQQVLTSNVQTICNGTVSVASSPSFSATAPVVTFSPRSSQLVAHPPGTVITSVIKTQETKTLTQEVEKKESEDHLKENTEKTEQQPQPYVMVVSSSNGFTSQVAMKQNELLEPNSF
# Summary of the method: as §1
# [5] = target: SPIB (Homo sapiens, UniProt Q01892 1-262)
# Sequence of SPIB (Q01892 whole entry): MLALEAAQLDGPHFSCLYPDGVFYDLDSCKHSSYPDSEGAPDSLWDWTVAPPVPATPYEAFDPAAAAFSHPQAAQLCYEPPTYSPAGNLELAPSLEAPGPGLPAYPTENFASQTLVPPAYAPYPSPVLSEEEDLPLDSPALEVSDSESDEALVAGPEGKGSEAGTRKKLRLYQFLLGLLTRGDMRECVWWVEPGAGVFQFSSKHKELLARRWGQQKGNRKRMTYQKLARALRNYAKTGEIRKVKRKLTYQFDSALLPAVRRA
# Summary of the method: as §1
# [6] = target: T4, ELK3 (Homo sapiens, UniProt P41970 1-407)
# T4 sequence: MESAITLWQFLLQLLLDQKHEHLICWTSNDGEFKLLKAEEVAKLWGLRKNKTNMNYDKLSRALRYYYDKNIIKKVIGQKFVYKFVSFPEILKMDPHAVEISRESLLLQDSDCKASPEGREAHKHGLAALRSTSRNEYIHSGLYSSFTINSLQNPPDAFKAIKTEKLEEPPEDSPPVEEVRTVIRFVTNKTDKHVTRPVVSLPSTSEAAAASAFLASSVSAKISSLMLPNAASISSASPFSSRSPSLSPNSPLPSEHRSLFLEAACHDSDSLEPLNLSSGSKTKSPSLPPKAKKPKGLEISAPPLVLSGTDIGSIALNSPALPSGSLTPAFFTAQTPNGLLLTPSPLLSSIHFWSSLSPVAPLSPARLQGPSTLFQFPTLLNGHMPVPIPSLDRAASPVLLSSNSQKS
# Summary of the method: as §1
# [7] = target: T5, EHF (Homo sapiens, UniProt Q9NZC4 1-300)
# T5 sequence: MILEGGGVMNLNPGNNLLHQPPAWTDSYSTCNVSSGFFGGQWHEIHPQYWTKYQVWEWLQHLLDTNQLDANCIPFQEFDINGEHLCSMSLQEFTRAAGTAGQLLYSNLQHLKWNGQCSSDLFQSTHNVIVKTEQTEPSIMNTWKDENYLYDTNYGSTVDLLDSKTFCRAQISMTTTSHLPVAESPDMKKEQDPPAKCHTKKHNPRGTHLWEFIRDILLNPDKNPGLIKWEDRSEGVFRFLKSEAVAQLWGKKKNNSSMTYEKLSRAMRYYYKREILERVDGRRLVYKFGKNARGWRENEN
# Summary of the method: as §1
# [8] = target: SPI1 (Homo sapiens, UniProt P17947 1-270)
# Summary of the method: as §1
# [9] = target: T6, ELK1 (Homo sapiens, UniProt P19419 1-428)
# T6 sequence: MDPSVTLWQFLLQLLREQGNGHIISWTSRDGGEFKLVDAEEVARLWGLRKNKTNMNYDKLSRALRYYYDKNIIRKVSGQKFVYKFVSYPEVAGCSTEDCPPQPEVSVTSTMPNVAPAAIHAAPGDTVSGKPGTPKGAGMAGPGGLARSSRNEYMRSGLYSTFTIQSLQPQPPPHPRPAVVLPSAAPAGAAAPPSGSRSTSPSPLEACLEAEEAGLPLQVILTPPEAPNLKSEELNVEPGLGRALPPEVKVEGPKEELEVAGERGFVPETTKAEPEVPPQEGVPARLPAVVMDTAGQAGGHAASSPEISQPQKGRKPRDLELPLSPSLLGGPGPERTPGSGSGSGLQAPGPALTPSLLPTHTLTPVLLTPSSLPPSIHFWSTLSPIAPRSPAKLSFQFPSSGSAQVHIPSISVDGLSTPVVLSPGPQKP
# Summary of the method: as §1
Sequence,binding signal [1],binding signal [2],binding signal [3],binding signal [4],binding signal [5],binding signal [6],binding signal [7],binding signal [8],binding signal [9]
ACGATC,"1.05 fold enrichment (6-mer frequency, TF over GST control)","1.17 fold enrichment (6-mer frequency, TF over GST control)","1.03 fold enrichment (6-mer frequency, TF over GST control)","1.09 fold enrichment (6-mer frequency, TF over GST control)","1.08 fold enrichment (6-mer frequency, TF over GST control)","1.1 fold enrichment (6-mer frequency, TF over GST control)",,,
CGAAAT,"1.05 fold enrichment (6-mer frequency, TF over GST control)",,"1.02 fold enrichment (6-mer frequency, TF over GST control)","1.01 fold enrichment (6-mer frequency, TF over GST control)","1.07 fold enrichment (6-mer frequency, TF over GST control)",,"1.07 fold enrichment (6-mer frequency, TF over GST control)","1.09 fold enrichment (6-mer frequency, TF over GST control)",
CATAAA,"1 fold enrichment (6-mer frequency, TF over GST control)",,,,"1.01 fold enrichment (6-mer frequency, TF over GST control)",,,,
TTGGCT,"1.15 fold enrichment (6-mer frequency, TF over GST control)",,,"1.13 fold enrichment (6-mer frequency, TF over GST control)",,"1 fold enrichment (6-mer frequency, TF over GST control)","1.12 fold enrichment (6-mer frequency, TF over GST control)",,"1.07 fold enrichment (6-mer frequency, TF over GST control)"
TAAGCG,"1.05 fold enrichment (6-mer frequency, TF over GST control)","1.01 fold enrichment (6-mer frequency, TF over GST control)","1.02 fold enrichment (6-mer frequency, TF over GST control)","1.02 fold enrichment (6-mer frequency, TF over GST control)",,"1.01 fold enrichment (6-mer frequency, TF over GST control)","1.02 fold enrichment (6-mer frequency, TF over GST control)","1.03 fold enrichment (6-mer frequency, TF over GST control)",
GTTCCA,"1.12 fold enrichment (6-mer frequency, TF over GST control)","1.03 fold enrichment (6-mer frequency, TF over GST control)","1.01 fold enrichment (6-mer frequency, TF over GST control)","1.11 fold enrichment (6-mer frequency, TF over GST control)","1.1 fold enrichment (6-mer frequency, TF over GST control)","1.08 fold enrichment (6-mer frequency, TF over GST control)","1 fold enrichment (6-mer frequency, TF over GST control)","1.03 fold enrichment (6-mer frequency, TF over GST control)",
TAGTAA,"1.13 fold enrichment (6-mer frequency, TF over GST control)","1.03 fold enrichment (6-mer frequency, TF over GST control)",,"1.08 fold enrichment (6-mer frequency, TF over GST control)","1.07 fold enrichment (6-mer frequency, TF over GST control)","1.13 fold enrichment (6-mer frequency, TF over GST control)","1.03 fold enrichment (6-mer frequency, TF over GST control)","1.02 fold enrichment (6-mer frequency, TF over GST control)",
GTTAAA,"1.03 fold enrichment (6-mer frequency, TF over GST control)","1.01 fold enrichment (6-mer frequency, TF over GST control)","1.03 fold enrichment (6-mer frequency, TF over GST control)",,"1.07 fold enrichment (6-mer frequency, TF over GST control)","1.01 fold enrichment (6-mer frequency, TF over GST control)",,"1.08 fold enrichment (6-mer frequency, TF over GST control)",
